Results filed as inconclusive are left out. Entries that show only a call come without a potency. Calls of active or inactive are those of the source. The call rests on the fitted dose curve; in most records, active means well fitted inhibition curve with a large enough effect in the signal ratio in the repeat runs; inconclusive means weak or mixed curves, or effect the other way; inactive means flat fitted curve, though single readings scatter; the % refers to the signal ratio.
Potency means the concentration at half of the fitted maximal effect.

This test can be described thus: qHTS assay for small molecule disruptors of the mitochondrial membrane potential (AID 720635). Particulars: HepG2 mitochondrial membrane potential, Mito-MPS dye ratio; series mostly up to 83.2 µM. In short, it runs like this:
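HepG2 cells exposed to compound 1 hr at 37C, then Mito-MPS dye 30 min. Ratio read of aggregate (540/590 nm) versus monomer (490/535 nm) fluorescence.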
On to `O=C1[C@@H]2[C@H]3CC[C@H](C3)[C@@H]2C(=O)N1CCCCN1CCN(c2ncccn2)CC1`, for which the Potency result is “inactive”.

As for `COc1ccc(CCN(C)CCCN2CCc3cc(OC)c(OC)cc3CC2=O)cc1OC`, the Potency result is “inactive”.

As to `CSCC[C@H](NC(=O)[C@H](Cc1c[nH]c2ccccc12)NC(=O)CCNC(=O)OC(C)(C)C)C(=O)N[C@@H](CC(=O)O)C(=O)N[C@@H](Cc1ccccc1)C(N)=O`, the Potency result was “inactive”.

For `COc1ccc(-n2nc(C(F)F)cc2-c2ccc(S(C)=O)cc2)cc1` (stereo not drawn), the Potency result is “inactive”.

On to `SCCc1cnccn1`, for which the Potency entry is “inactive”.

Consider `Cc1cc(CCC(=O)OCCOCCOCCOC(=O)CCc2cc(C)c(O)c(C(C)(C)C)c2)cc(C(C)(C)C)c1O`, for which the Potency is 59.6 µM (active).

`CCCCCCCC/C=C\CCCCCCCC(=O)OCCO`: the Potency entry was “inactive”.

Consider `COc1ccc(N)c([N+](=O)[O-])c1`, for which the Potency result was “inactive”.

For the compound `COc1ccc2nc(S(=O)Cc3ncc(C)c(OC)c3C)[nH]c2c1` (stereo not drawn), the Potency result is “inactive”.

As for `O=C(O)CCC(=O)OC[C@@H](NC(=O)C(Cl)Cl)[C@H](O)c1ccc([N+](=O)[O-])cc1`, the Potency entry is “inactive”.

On to `CC(=O)OCCC(C)CC(C)(C)C` (stereo not drawn), for which the Potency result is “inactive”.

For `O=C1NC(=O)c2cccc3cccc1c23`, the Potency is 10.9 µM (active).

Turning to `CCCCC[C@H](O)/C=C/[C@H]1[C@H](O)CC(=O)[C@@H]1C/C=C\CCCC(=O)O`, the Potency result is “inactive”.

Turning to `CC[C@@H](CO)NCCN[C@@H](CC)CO`, the Potency entry was “inactive”.

`O=[N+]([O-])C1(Br)COCOC1`: the Potency is 48.6 µM (active).

For `CCCCOC(=O)CCCCC(=O)OCCCC`, the Potency result was “inactive”.

As to `O=C(O)c1cccc(C[C@@H]2COc3ccc(OCc4nc5cc(F)ccc5s4)cc3[C@@H]2O)c1`, the Potency was 54.5 µM (active).

With `CCOC(=O)c1ccc(NC(=O)CN2CCCCC2)cc1`, the Potency result was “inactive”.

For the origin of these results see PubChem BioAssay (Tox21).
